# sEH inh = inhibitors of human soluble epoxide hydrolase; inhibition, % at 2 µM; AID 707; recombinant human sEH enzymatic activity assay; actives 0.34% (n = 91,000); in the data active = inhibition above about 80%
# Target sequence (P34913 whole entry, looked up): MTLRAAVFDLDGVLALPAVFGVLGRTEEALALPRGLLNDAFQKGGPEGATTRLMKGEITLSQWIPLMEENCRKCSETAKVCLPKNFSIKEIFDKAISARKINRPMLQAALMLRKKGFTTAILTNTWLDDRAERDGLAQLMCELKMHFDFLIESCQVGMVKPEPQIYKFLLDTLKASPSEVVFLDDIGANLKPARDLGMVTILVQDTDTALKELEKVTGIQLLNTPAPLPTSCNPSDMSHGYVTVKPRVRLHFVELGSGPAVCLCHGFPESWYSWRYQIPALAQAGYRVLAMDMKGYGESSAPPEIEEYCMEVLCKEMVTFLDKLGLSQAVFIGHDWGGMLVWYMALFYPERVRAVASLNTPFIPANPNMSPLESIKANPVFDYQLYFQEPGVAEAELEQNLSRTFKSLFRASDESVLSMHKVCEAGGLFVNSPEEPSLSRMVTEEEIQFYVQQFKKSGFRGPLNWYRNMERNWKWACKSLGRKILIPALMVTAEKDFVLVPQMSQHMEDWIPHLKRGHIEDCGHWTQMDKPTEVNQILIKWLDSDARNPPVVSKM
# Measles CPE = protection of cells from measles virus. protection (pct of control), % at 4 µM. actives 1.5% (n = 140,000). AID 841. Measles virus-infected cells, CPE protection, absorbance; in the data active = protection mostly above about 24%, no sharp cut-off; inactive = mostly below about 26%
# MRP-1 activ = activators of MRP-1; H69AR cells + doxorubicin, viability rescue, CellTiter-Glo; actives 0.61% (n = 140,000); AID 799; viability increase, % at 10 µM;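 active = viability gain under doxorubicin at or above a set limit, the compound median plus 3 SD, cut at about 4.7% in these data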;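 note: MRP-1 overexpressing cells given doxorubicin 25 µM after compound pretreatment; 18-22 h compound pretreatment then 72 h with doxorubicin before readout; 0% = doxorubicin-only wells and 100% = vehicle-treated cells without doxorubicin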
# sEH act = increases human soluble epoxide hydrolase activity; P34913; purified human sEH enzymatic activity, activator screen; activation, % at 2 µM; actives 0.04% (n = 91,000); in the data active = activation above about 37%
# sdo1 growth = sdo1-depleted yeast growth rescue. S. cerevisiae sdo1-depleted JHY4D growth rescue, OD600 30 h; active compounds read high; pdr5 snq2 efflux-pump mutant strain. z-score at 10 µM. actives 0.21% (n = 140,000). AID 817;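 active = z-score above 3 at both the 24 hr and the 30 hr optical density reads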;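 note: z-score against mean and SD of all compound wells on the same plate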
# MRP resist rev = reverses drug resistance mediated by MRP; H69AR cells + 2 uM doxorubicin, CellTiter-Glo, 72 h; differential viability (reversal), % at 10 µM; actives 0.04% (n = 85,000); AID 602;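 active = viability drop by adding the cancer drug above about 55%, with treated viability meeting a 40% cutoff, limit read from the data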;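 note: viability without doxorubicin minus viability with 2 µM doxorubicin for each compound; larger differential means the compound sensitizes cells more to doxorubicin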
# Numbers without * were called inactive; . = no result given. Only some compounds are listed: those with a hit (about 2.5% of all), similar ones and a draw of the others.
SMILES,sEH inh,Measles CPE,MRP-1 activ,sEH act,sdo1 growth,MRP resist rev
COC(=O)c1ccc(N2C(=O)CC(N(C)Cc3ccccc3)C2=O)cc1 (stereo not given),.,21.1,-0.5,.,0.27,0.0
N#C/C(=N\Nc1ccc(Cl)cc1)C(=N)N1CCCCC1,-9.1,3.6,0.3,9.0,0.93,3.4
Cc1cccc(NC(=O)CN(c2ccc(C(C)C)cc2)S(=O)(=O)c2c(C)nn(C)c2C)n1,8.8,15.3,1.6,-11.2,-0.21,8.1
CCOc1ccccc1C1C2C(=O)N(c3ccccc3)C(=O)C2ON1c1ccccc1 (stereo not given),-19.3,47.2*,2.6,17.7,0.72,-12.8
Cc1cc(C)c(C#N)c(Sc2ccc(N)cc2)n1,.,1.4,-1.9,.,-0.88,.
CCN(CCCNC(=O)CCCCn1c(=O)[nH]c2ccccc2c1=O)c1ccccc1,80.5*,6.4,0.6,-80.3,-0.27,-10.0
CC(=O)Nc1ccc(C(=O)NCCc2ccccc2)cc1,.,20.0,-2.5,.,0.63,.
CCOC(=O)C1=C(C)Nc2ncnn2C1c1ccc(N(C)C)cc1 (stereo not given),.,5.6,-2.3,.,0.16,14.3
CC1(C)C(c2cccs2)=[N+]([O-])C2(CCCCC/C2=N\NC(N)=O)N1O (stereo not given),-0.2,30.4*,0.4,2.6,0.34,4.3
Cc1cccc(NC(=O)C2CC(=O)N/C(=N/N=C/c3ccco3)S2)c1 (stereo not given),.,30.0*,-2.7,.,0.22,.
C=C(C)Cn1c(SCC#N)nc2ccccc2c1=O,0.3,2.8,0.2,2.0,-0.24,24.1
O=C(CSc1ncc(-c2ccccc2)n1C1CCCC1)N1CCc2ccccc21,-2.9,20.8,-4.2,3.1,-0.8,.
C[C@H](C(=O)C=[N+]=[N-])N1C(=O)c2ccccc2C1=O,-15.1,8.1,11.9*,14.2,0.17,-1.4
O=C(NCc1ccccc1)C(c1ccc(O)cc1)N(C(=O)Cn1nnc(-c2cccs2)n1)c1ccc2c(c1)OCCO2 (stereo not given),-3.0,6.8,5.8*,8.3,0.86,-8.3
CCN(CC)CCCNc1oc(-c2ccc(OC)c(OC)c2)nc1C#N,4.7,44.6*,-1.7,-1.5,-0.02,7.9
CC(=O)N1CCN=C1SCc1ccccc1F,.,26.1,5.1*,.,0.65,15.1
O=C(Nc1nnc(-c2ccc3c(c2)CCCC3)o1)C1COc2ccccc2O1 (stereo not given),6.7,0.8,0.1,-9.1,-1.91,-9.5
CCn1c(C)cc(/C=C2\NC(=O)N(Cc3ccc(Cl)cc3)C2=O)c1C,-26.5,19.6,9.5*,27.4,-0.69,.
CN1/C(=C\C(=O)CSc2nnc(NCc3ccccc3)s2)C(C)(C)c2ccccc21,.,4.1,-1.8,.,-0.89,.
COCCCNC(=O)CS(=O)Cc1nc(-c2cccc(OC)c2)oc1C (stereo not given),-14.4,38.9*,-2.1,15.1,0.1,3.8
O=C(OCCN1C(=O)c2cccc3c(N4CCOCC4)ccc(c23)C1=O)c1ccccc1Cl,.,3.5,-2.8,.,-0.39,.
CC(C)OC(=O)c1ccc(Cn2nnc3ccccc3c2=O)cc1,3.8,38.7*,-0.9,-3.5,-0.79,9.1
O=Cc1cccn1Cc1ccccc1[N+](=O)[O-],.,11.8,-2.7,.,1.16,.
CCOC(=O)N1CCC(N2C(=O)c3ccccc3C2Nc2ccc(C)cc2)CC1 (stereo not given),-1.0,36.2*,-2.2,0.2,-1.22,0.2
CCOc1ccc(N(CC(=O)NCC2CCCO2)S(=O)(=O)c2ccc(SC)cc2)cc1 (stereo not given),2.6,2.4,-2.0,-2.1,0.07,9.6
SMILES,sEH inh,Measles CPE,MRP-1 activ,sEH act,sdo1 growth,MRP resist rev
CCc1ccc(NC2=NC(C(=O)NC3CCCCC3)CC(=O)N2)cc1 (stereo not given),3.7,56.2*,-1.9,-1.2,1.07,6.9
CCC(C)c1ccc(NC(=O)C/C(C)=N/NC(=O)c2cnccn2)cc1 (stereo not given),.,5.2,0.4,.,0.34,.
CCCn1c(N)c(C(=S)NC(=O)C2CC2)c(=O)n(C)c1=O,.,11.6,-1.0,.,2.56,.
O=C1CC(N2CCCCCC2)C(=O)N1c1ccc2c(c1)OCO2 (stereo not given),-3.2,6.6,-2.2,6.9,-0.48,-5.0
CC(=O)Oc1ccc(N(C(C)=O)S(=O)(=O)c2ccc(C)c([N+](=O)[O-])c2)cc1,.,2.0,-3.4,.,2.25,.
Cc1ccc(NC(=O)CSc2n[nH]c(-c3ccncc3)n2)cc1C,.,6.2,-0.9,.,0.04,8.6
CCOc1ccc(NC(=O)c2cccc(OC(=S)N3CCC(C)CC3)c2)cc1,69.5,21.0,-3.4,-69.9,-1.04,.
CCc1c(C)nc2ncnn2c1N1CCC(C(=O)Nc2ccc(C)cc2)CC1,83.3*,4.9,-0.2,-83.4,0.78,-37.7
O=C1c2cccc3cccc(c23)C(=O)N1c1ccncc1,11.2,23.4*,5.7*,-6.7,-0.31,-10.7
CC(=O)N(C)c1nnc(-c2ccccn2)s1,-9.7,13.4,1.6,12.9,-0.1,15.6
COc1cc(/C=N/NC(=O)c2nc(C)cc(C)n2)ccc1O,-9.6,5.1,-0.3,9.6,0.71,-1.1
Cc1onc(-c2ccccc2)c1-c1nc2ccccc2c(=O)o1,-0.3,16.2,0.5,-2.5,-1.5,-14.3
CCCCCNC(=O)CCc1ccccc1,-4.6,52.6*,0.1,4.5,0.5,8.9
NC(=O)C1(N2CCCCC2)CCN(C(=O)CSc2nc3ccccc3[nH]2)CC1,6.1,41.2*,1.4,-3.7,1.19,.
Cc1ccc(OCC(=O)N(Cc2ccccc2)C2CCS(=O)(=O)C2)c([N+](=O)[O-])n1 (stereo not given),.,37.2*,-0.6,.,0.36,.
CCOc1nc(NC2CCCCC2)nc(NC(C)(C)C)n1,-2.2,61.1*,-5.2,4.8,-0.6,12.4
O=C(c1ccc(F)cc1)N1CCN=C1c1ccccc1,.,7.9,-1.1,.,0.52,.
CCCNC(=O)N1CCC(C(=O)c2cccc(F)c2)CC1,5.4,7.7,0.3,-2.1,0.31,4.6
Cc1cc(-c2ccccc2)nc(N2CCC(C(=O)NCC3CCCCC3)CC2)n1,43.0,.,.,-39.9,.,1.4
CN1CCC(N2CCN(c3cccc(C(F)(F)F)c3)CC2)CC1,-10.7,5.4,-1.6,7.6,1.16,5.1
O=C(CSc1nnnn1-c1cccc2ccccc12)N1CCOCC1,-10.0,36.2*,-3.2,13.6,0.14,10.1
N#C/C(=N\Nc1ccccc1F)C(=N)N1CCCCC1,1.9,14.6,8.2*,0.6,0.33,11.3
Cc1ccccc1Cn1nc(C)c(NC(=O)c2sc3ccccc3c2Cl)c1C,-2.5,64.2*,3.6,5.2,-1.46,.
CCCNC(=O)Cn1cnc2sc(C(=O)NCCN(CC)CC)c(C)c2c1=O,-4.8,36.9*,-0.6,5.5,0.89,7.2
CC1CCCCN1S(=O)(=O)c1ccc(NC(=O)c2cccc(-n3cnnn3)c2)cc1 (stereo not given),.,9.9,-5.5,.,0.26,3.1
Cc1ccc(Cn2c(SCCN3CCCCC3)nc3c2c(=O)n(C)c(=O)n3C)cc1,0.1,10.2,-3.4,-0.3,0.45,4.2
CCCNC(=O)c1cccc(C(F)(F)F)c1,9.5,26.5*,-1.2,-8.9,0.22,.
CCOC(=O)N1CCN(C(=O)CSCC(=O)Nc2nc(-c3ccc(-c4ccccc4)cc3)cs2)CC1,-0.6,44.3*,-5.2,2.3,-1.74,0.1
Oc1ccc(N=Nc2n[nH]c(-c3ccc(Cl)cc3)n2)cc1,2.8,0.9,-3.9,-0.6,0.46,.
O=C(CCn1c(=O)[nH]c2ccsc2c1=O)N1CCN(c2cccc(Cl)c2)CC1,.,7.7,-2.9,.,2.42,-22.2

# Assay outcomes: PubChem BioAssay, several laboratories
